Results reported in PubChem BioAssay (NCATS).
Unmarked numbers belong to inactive results. Inconclusive results are not listed. The source made the active and inactive calls. Unless noted, calls follow the shape of the dose curve; as a rule, active = well fitted curve in the direction sought with a large enough effect; inconclusive = small, poorly fitted or top-dose-only effect, or another doubt; inactive = no such curve, though single readings can be large; an effect the other way counts as inactive or inconclusive.

Experiments:
[1] = Cell Viability - LYMP1-003 - Assay at 40 hr (AID 964); also: potency is read from the fitted curve at half-maximal effect; nearly all actives have a fitted effect of over 60% in size
How it was run: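 LYMP1-003 human lymphoblastoid cells, 2500/well, preincubated 5 h at 37 C, then treated with compound for 40 h at 37 C. Intracellular ATP read by CellTiter-Glo luminescence after 30 min at room temperature; AC50 from Hill-equation fits.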

[2] = Cell Viability - LYMP2-003 (AID 965);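 also: potency is read from the fitted curve at half-maximal effect; cells exposed to compounds for 24 h before reading; nearly all actives have a fitted effect of over 50% in size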
How it was run: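 Seed 2500 lymphoblastoid cells/well; incubate 5 hr, 37 C; add compounds; incubate 24 hr, 37 C; add CellTiter-Glo, 30 min RT; read luminescence. AC50 from Hill fit.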

[3] = Cell Viability - LYMP2-004 (AID 966); also: potency is read from the fitted curve at half-maximal effect; nearly all actives have a fitted effect of over 65% in size
How it was run: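 Lymphoblastoid LYMP2-004 cells, 2500 per well, were preincubated for 5 hr and then treated with compound for 24 h at 37 C in complete medium. Viability was read as cellular ATP by CellTiter-Glo luminescence, and AC50 values were taken from Hill fits to concentration-response data.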

[4] = Cell Viability - LYMP2-005 (AID 967); also: potency is read from the fitted curve at half-maximal effect
How it was run: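 Acute cytotoxicity is scored as a concentration-dependent drop in intracellular ATP in human lymphoblastoid LYMP2-005 cells after 24 h compound treatment. ATP is quantified by luciferase luminescence, and AC50 is derived by Hill-equation modelling.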

[5] = Cell Viability - LYMP2-013 (AID 970); also: potency is read from the fitted curve at half-maximal effect; nearly all actives have a fitted effect of over 55% in size
How it was run: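 Human lymphoblastoid LYMP2-013 cells, 2500/well, treated 24 h at 37 C in complete medium; viability as intracellular ATP by CellTiter-Glo luminescence after 30 min. AC50 from Hill fits of qHTS concentration-response.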

[6] = Cell Viability - LYMP2-015 (AID 971); also: potency is read from the fitted curve at half-maximal effect; nearly all actives have a fitted effect of over 55% in size
How it was run: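 LYMP2-015 human lymphoblastoid cells (2500/well) in complete medium, compound-treated 24 h at 37 C; viability read as cellular ATP by CellTiter-Glo luminescence after 30 min at room temperature. AC50 from Hill-equation fits of qHTS concentration-response data.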

[7] = Cell Viability - LYMP2-017 (AID 972); also: potency is read from the fitted curve at half-maximal effect; nearly all actives have a fitted effect of over 55% in size
How it was run: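 LYMP2-017 human lymphoblastoid cells (2500/well) settled 5 hr at 37 C, then exposed to compound 24 hr at 37 C in complete medium. Viability taken as intracellular ATP by CellTiter-Glo luminescence after 30 min at RT; AC50 from Hill fits.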

[8] = Cell Viability - LYMP2-019 (AID 973); also: potency is read from the fitted curve at half-maximal effect; nearly all actives have a fitted effect of over 55% in size
How it was run: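 Human lymphoblastoid LYMP2-019 cells (2500/well) preincubated 5 h at 37 C, then treated 24 h at 37 C in complete medium. Viability by CellTiter-Glo ATP luminescence after 30 min at room temperature; AC50 from Hill fits.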

[9] = Cell Viability - LYMP2-021 (AID 974)
How it was run: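 Human lymphoblastoid LYMP2-021 cells, 2500/well in complete medium, treated 24 hours at 37 C. Intracellular ATP by CellTiter-Glo luminescence (30 min, RT); AC50 from Hill fits of concentration-response.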

[10] = Cell Viability - LYMP2-023 (AID 975)
How it was run: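 LYMP2-023 human lymphoblastoid cells, 2500/well, preincubated 5 hr at 37 C, then compound-treated 24 hr at 37 C in complete medium. CellTiter-Glo luminescence (ATP) after 30 min at room temperature; AC50 from Hill-equation fits; tetraoctylammonium bromide positive control.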

[11] = Cell Viability - LYMP2-002 (AID 977);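 also: potency is read from the fitted curve at half-maximal effect; compound exposure lasted 24 h at 37 °C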
How it was run: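 Human lymphoblastoid LYMP2-002 cells, 2500 per well, exposed to compounds for 24 h at 37 C in complete medium; viability read as intracellular ATP by CellTiter-Glo luminescence, AC50 from Hill fits.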

[12] = Cell Viability - LYMP2-006 (AID 978); also: potency is read from the fitted curve at half-maximal effect; nearly all actives have a fitted effect of over 60% in size
How it was run: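 Cells are seeded at 2500 per well and rested 5 hr at 37 C. Compounds are added across a concentration series for 24 hr at 37 C, after which ATP is quantified by luciferase luminescence.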

[13] = Cell Viability - LYMP2-007 (AID 979);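 also: potency is read from the fitted curve at half-maximal effect; cells exposed to compound for 24 h before reading; nearly all actives have a fitted effect of over 60% in size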
How it was run: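 Human lymphoblastoid LYMP2-007 cells (2500/well) preincubated 5 h at 37 C, then treated 24 h at 37 C in complete medium. Viability by CellTiter-Glo ATP luminescence after 30 min at room temperature; AC50 from Hill fits.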

[14] = Cell Viability - LYMP2-008 (AID 980); also: potency is read from the fitted curve at half-maximal effect; nearly all actives have a fitted effect of over 60% in size
How it was run: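 LYMP2-008 lymphoblastoid cells (2500/well) plated 5 h, then treated 24 h at 37 C in complete medium. Viability read as intracellular ATP by CellTiter-Glo luminescence after 30 min at room temperature; AC50 from Hill fits.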

[15] = Cell Viability - LYMP2-010 (AID 981)
How it was run: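 Human lymphoblastoid LYMP2-010 cells (2500/well) treated 24 h at 37 C in complete medium; viability read as intracellular ATP by CellTiter-Glo luminescence. AC50 from Hill fits of concentration-response data; tetraoctylammonium bromide positive control.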

[16] = Cell Viability - LYMP2-012 (AID 982)
[17] = Cell Viability - LYMP2-016 (AID 984)
How it was run: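 Cells were seeded at 2500 per well and rested 5 hr before a 24 hr compound exposure at 37 C. Viability was then gauged as cellular ATP by luciferase luminescence, with AC50 values fitted to the Hill equation.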

[18] = Cell Viability - LYMP2-018 (AID 985); also: potency is read from the fitted curve at half-maximal effect; nearly all actives have a fitted effect of over 50% in size
How it was run: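 Human lymphoblastoid LYMP2-018 cells, 2500/well, settled 5 hr at 37 C then exposed to compound 24 hr at 37 C; intracellular ATP measured by CellTiter-Glo luminescence. AC50 from Hill-equation concentration-response fits.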

[19] = Cell Viability - LYMP2-020 (AID 986)
How it was run: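 Human lymphoblastoid LYMP2-020 cells (2500/well) preincubated 5 h at 37 C, then treated 24 h at 37 C. Viability measured as intracellular ATP by CellTiter-Glo luminescence after 30 min at room temperature; AC50 from Hill fits.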

[20] = Cell Viability - LYMP2-022 (AID 987)
How it was run: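 LYMP2-022 lymphoblastoid cells (2500/well, complete medium) were treated with compounds for 24 hours at 37 C; intracellular ATP was then read by CellTiter-Glo luminescence after 30 min at room temperature. AC50 values were derived from Hill-equation fits.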

[21] = Cell Viability - LYMP2-024 (AID 988)
How it was run: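 Human lymphoblastoid LYMP2-024 cells (2500/well) rested 5 hr, then treated with compound for 24 hr at 37 C in complete medium. Viability was measured as intracellular ATP by CellTiter-Glo luminescence. AC50 values came from Hill-equation fits.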

[22] = Cell Viability - LYMP2-026 (AID 989); also: potency is read from the fitted curve at half-maximal effect; nearly all actives have a fitted effect of over 50% in size
How it was run: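 Human lymphoblastoid LYMP2-026 cells, 2500/well, exposed to compound 24 h at 37 C in complete medium. Viability as intracellular ATP by CellTiter-Glo luminescence; AC50 from Hill fits of qHTS concentration-response.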

[23] = Cell Viability - LYMP1-002 - Assay at 24 hr (AID 993); also: potency is read from the fitted curve at half-maximal effect
How it was run: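 Human lymphoblastoid LYMP1-002 cells (2500/well) treated 24 h at 37 °C; viability as intracellular ATP by CellTiter-Glo luminescence. Tetraoctylammonium bromide as positive control; AC50 from Hill-equation fits of qHTS concentration-response.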

[24] = Cell Viability - LYMP1-002 - Assay at 40 hr (AID 994)
How it was run: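 LYMP1-002 human lymphoblastoid cells (2500/well, complete medium) were treated with compounds for 40 hr at 37 C. Intracellular ATP was measured by CellTiter-Glo luminescence, and AC50 values came from Hill-equation fits of concentration-response data; tetraoctylammonium bromide was the positive control.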

[25] = biological target: Bile acid receptor (Homo sapiens) (UniProt Q96RI1); test: qHTS assay for small molecule antagonists of farnesoid X receptor signaling (AID 588526; calls by dose curve; also: % is scaled to controls: 0 for no effect and ±100 for the full control effect)
Chain of Bile acid receptor (Homo sapiens) (Q96RI1 whole entry, looked up): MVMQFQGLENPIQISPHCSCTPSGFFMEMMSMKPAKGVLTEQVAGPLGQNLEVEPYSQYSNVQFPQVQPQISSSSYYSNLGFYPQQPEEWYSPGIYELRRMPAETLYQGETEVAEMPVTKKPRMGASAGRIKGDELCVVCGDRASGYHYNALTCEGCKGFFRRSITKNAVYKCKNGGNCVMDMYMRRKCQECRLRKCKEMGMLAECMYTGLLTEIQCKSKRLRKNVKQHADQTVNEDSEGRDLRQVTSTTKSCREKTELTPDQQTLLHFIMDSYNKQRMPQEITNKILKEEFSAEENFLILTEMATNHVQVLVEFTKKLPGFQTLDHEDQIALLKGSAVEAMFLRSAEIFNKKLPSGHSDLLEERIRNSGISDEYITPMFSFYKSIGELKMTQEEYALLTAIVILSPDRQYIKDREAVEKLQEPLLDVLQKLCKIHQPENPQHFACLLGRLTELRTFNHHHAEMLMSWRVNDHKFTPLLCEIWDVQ
How it was run: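 Antagonist mode: titrated compounds tested against chenodeoxycholic acid stimulation (normalized to 50 uM CDCA and DMSO) in GeneBLAzer HEK293T cells for 16 h. Beta-lactamase read by CCF4 fluorescence; IC50 from Hill fits.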

[26] = biological target: Peroxisome proliferator-activated receptor gamma (Homo sapiens) (UniProt P37231); test: qHTS assay for small molecule agonists of peroxisome proliferator-activated receptor gamma signaling (AID 588536; active = well fitted curve in the direction sought with a large enough effect in the signal ratio, with a control signal flat, not every such curve was filed as active; the % refers to the signal ratio;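 also: 0% = DMSO basal wells and 100% = rosiglitazone at 2 µM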)
Chain of Peroxisome proliferator-activated receptor gamma (Homo sapiens) (P37231 whole entry, looked up): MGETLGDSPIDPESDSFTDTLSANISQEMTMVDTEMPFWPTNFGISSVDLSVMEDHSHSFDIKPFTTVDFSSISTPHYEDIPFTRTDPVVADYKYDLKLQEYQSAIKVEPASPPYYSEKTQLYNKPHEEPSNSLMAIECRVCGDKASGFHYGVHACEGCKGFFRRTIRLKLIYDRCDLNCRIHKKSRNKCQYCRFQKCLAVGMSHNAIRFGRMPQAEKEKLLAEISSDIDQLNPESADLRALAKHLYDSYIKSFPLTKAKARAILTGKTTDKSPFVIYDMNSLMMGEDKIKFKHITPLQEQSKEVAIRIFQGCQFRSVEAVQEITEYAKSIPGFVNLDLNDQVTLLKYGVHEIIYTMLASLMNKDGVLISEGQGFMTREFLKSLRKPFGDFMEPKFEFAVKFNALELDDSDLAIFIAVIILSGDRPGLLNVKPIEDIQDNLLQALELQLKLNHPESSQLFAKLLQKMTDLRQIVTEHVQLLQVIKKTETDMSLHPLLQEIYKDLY
How it was run: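 Ratiometric blue/green fluorescence (405 nm excitation; 460 and 530 nm emission) from CCF4-loaded HEK293 reporter cells serves as signal. Exposure to test compounds lasts 16 h at 37 C in medium containing 1% charcoal/dextran-treated serum.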

[27] = qHTS assay for small molecule agonists of the antioxidant response element (ARE) signaling pathway (AID 651741; active = well fitted activation curve with a large enough effect in the signal ratio; the % refers to the signal ratio; also: potency is read from the fitted curve at half-maximal effect)
How it was run: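 CellSensor ARE-bla HepG2 cells (2,000/well) carrying ARE-driven beta-lactamase, exposed 16 h at 37 C. LiveBLAzer B/G FRET substrate added for 2 h at room temperature; fluorescence intensity read.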

[28] = qHTS assay for small molecule activators of the p53 signaling pathway (AID 651743; active = well fitted activation curve with a large enough effect in the signal ratio, not every such curve was filed as active; the % refers to the signal ratio; also: series mostly up to about 92 µM; % of control where 0% means no effect); conditions: HCT-116 p53RE-bla, beta-lactamase FRET ratio, 16 h; activation: hits give high values
How it was run: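 p53RE-bla HCT-116 cells carrying a beta-lactamase reporter under p53 response elements were exposed to compounds for 16 hours at 37 C. Reporter activity read as fluorescence after 2 hours at room temperature with LiveBLAzer B/G FRET substrate.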

[29] = qHTS assay for small molecule disruptors of the mitochondrial membrane potential - 1 hr assay (AID 651754; calls by dose curve; also: potency is read from the fitted curve at half-maximal effect; nearly all actives have a fitted effect of over 35% in size)
How it was run: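 HepG2 cells, attached overnight, were exposed to compound for 1 hr at 37C, then stained 30 min with a potentiometric dye. Ratio of red aggregate (590nm) to green monomer (535nm) fluorescence reports membrane potential; collapse shifts signal toward green.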

[30] = qHTS assay for small molecule disruptors of the mitochondrial membrane potential - 5 hr assay (AID 651755; calls by dose curve; also: potency is read from the fitted curve at half-maximal effect; nearly all actives have a fitted effect of over 40% in size)
How it was run: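 HepG2 cells (2,000/well), attached overnight, exposed to compound 5 hr at 37C, then Mito-MPS dye 30 min. Fluorescence read for monomers (490/535 nm) and aggregates (540/590 nm).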

[31] = qHTS assay for environmental chemicals that activate the Aryl hydrocarbon Receptor (AhR) signaling pathway (AID 651777); conditions: 1A2-DRE human hepatoma cells, luciferase, 24 h; activation: hits give high values; also: % of control where 0% means no effect; nearly all actives have a fitted effect of over 15% in size
How it was run: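 Luminescence (One-Glo, 30 min, room temperature) reports AhR-driven luciferase in stably transfected human hepatoma cells bearing DRE and CYP1A2 promoter. Cells (1,200/well) were treated with compound for 24 hr at 37 C in qHTS format.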

[32] = biological target: Peroxisome proliferator-activated receptor alpha (Homo sapiens) (UniProt Q07869); test: qHTS assay for small molecule agonists of the peroxisome proliferator-activated receptor alpha (PPARalpha) signaling pathway (AID 651778); conditions: PathHunter PPARalpha complementation, chemiluminescence, 6 h; max response: hits give high values; also: % of control where 0% means no effect
Chain of Peroxisome proliferator-activated receptor alpha (Homo sapiens) (Q07869 whole entry, looked up, the tested form may be a part): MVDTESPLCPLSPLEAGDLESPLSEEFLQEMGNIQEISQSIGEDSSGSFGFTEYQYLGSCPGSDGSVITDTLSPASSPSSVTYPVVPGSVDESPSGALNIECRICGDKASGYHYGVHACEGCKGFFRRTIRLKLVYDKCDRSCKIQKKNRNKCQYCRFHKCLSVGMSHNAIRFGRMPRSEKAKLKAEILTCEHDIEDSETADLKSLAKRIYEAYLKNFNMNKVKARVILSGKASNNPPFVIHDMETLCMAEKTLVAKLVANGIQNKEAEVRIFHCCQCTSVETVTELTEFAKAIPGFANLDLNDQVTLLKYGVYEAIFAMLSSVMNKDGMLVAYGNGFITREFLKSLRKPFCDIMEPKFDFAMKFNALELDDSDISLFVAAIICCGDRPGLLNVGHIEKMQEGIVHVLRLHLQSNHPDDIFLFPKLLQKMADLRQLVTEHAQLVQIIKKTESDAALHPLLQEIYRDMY
How it was run: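 Enzyme-fragment complementation assay in which ligand-bound PPARalpha translocates and forms an active enzyme that generates chemiluminescence. Cells were plated overnight, exposed to compound for 6 hr at 37 C, and then given detection reagent for 60 min at room temperature.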

[33] = biological target: Nuclear receptor ROR-gamma (Homo sapiens) (UniProt P51449); test: qHTS assay for small molecule antagonists of the retinoid-related orphan receptor gamma (ROR-gamma) signaling pathway (AID 651802)
Chain of Nuclear receptor ROR-gamma (Homo sapiens) (P51449 whole entry, looked up): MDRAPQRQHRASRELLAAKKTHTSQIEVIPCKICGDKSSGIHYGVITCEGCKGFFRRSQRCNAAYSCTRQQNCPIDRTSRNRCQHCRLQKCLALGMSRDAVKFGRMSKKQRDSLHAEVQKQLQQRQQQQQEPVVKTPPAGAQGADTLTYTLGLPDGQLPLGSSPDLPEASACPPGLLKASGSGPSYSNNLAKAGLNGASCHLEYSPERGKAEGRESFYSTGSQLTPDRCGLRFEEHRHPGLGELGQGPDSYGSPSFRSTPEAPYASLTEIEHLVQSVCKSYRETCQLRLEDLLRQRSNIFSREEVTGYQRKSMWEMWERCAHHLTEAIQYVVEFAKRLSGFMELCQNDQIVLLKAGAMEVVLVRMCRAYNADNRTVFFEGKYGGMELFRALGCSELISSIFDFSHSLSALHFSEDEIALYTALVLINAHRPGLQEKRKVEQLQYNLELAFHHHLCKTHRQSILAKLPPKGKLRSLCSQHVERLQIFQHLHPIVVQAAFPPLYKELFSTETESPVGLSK
How it was run: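 CHO cells with TET-inducible ROR-gamma and RORE-luciferase reporter, dosed then doxycycline-induced. After 16 h at 37C, One-Glo luminescence read; decreased signal indicates antagonism.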

[34] = qHTS assay for small molecule agonists of the antioxidant response element (ARE) signaling pathway measured by Nrf2-dependant transcriptional activity (AID 720636; active = well fitted curve in the direction sought with a large enough effect in the repeat runs; an effect the other way counts as inactive or inconclusive; also: % of control where 0% means no effect)
How it was run: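 Nrf2-dependent transcription read as ONE-Glo luciferase signal from ARE-luc HepG2 reporter cells after 16 hr compound treatment at 37 C, 5% CO2, in assay medium with 1% dialyzed FBS.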

[35] = qHTS assay for small molecule antagonists of the retinoid-related orphan receptor gamma (ROR-gamma) signaling pathway - cell viability counter screen (AID 720652; active = well fitted curve in the direction sought with a large enough effect in the repeat runs; an effect the other way counts as inactive or inconclusive;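 also: potency is read from the fitted curve at half-maximal effect; compound exposure lasted 16 hr before ATP read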)
How it was run: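 CHO cells carrying TET-inducible ROR and RORE-luciferase reporter, plated 5 hr, then dosed with compound plus doxycycline. After 16 hr at 37 C, viability read as intracellular ATP by CellTiter-Glo luminescence.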

[36] = qHTS assay for small molecule activators of the human pregnane X receptor (PXR) signaling pathway (AID 720659; call rule not given here; also: 0% is about no effect)

Structure (SMILES): N=C1C=CC(=C(c2ccc(N)cc2)c2ccc(N)cc2)C=C1
- Potency [1]: 12.6 µM (active)
- Potency [2]: 15.8 µM (active)
- Potency [3]: 12.6 µM (active)
- Potency [4]: 12.6 µM (active)
- Potency [5]: 12.6 µM (active)
- Potency [6]: 10 µM (active)
- Potency [7]: 12.6 µM (active)
- Potency [8]: 7.94 µM (active)
- Potency [9]: 7.94 µM (active)
- Potency [10]: 10 µM (active)
- Potency [11]: 7.94 µM (active)
- Potency [12]: 10 µM (active)
- Potency [13]: 7.94 µM (active)
- Potency [14]: 7.94 µM (active)
- Potency [15]: 7.94 µM (active)
- Potency [16]: 7.94 µM (active)
- Potency [17]: 7.94 µM (active)
- Potency [18]: 7.94 µM (active)
- Potency [19]: 3.98 µM (active)
- Potency [20]: 3.16 µM (active)
- Potency [21]: 7.94 µM (active)
- Potency [22]: 7.94 µM (active)
- Potency [23]: 12.6 µM (active)
- Potency [24]: 15.8 µM (active)
- Potency [25]: inactive
- outcome [26]: inactive
- Potency [27]: 42.2 µM (active)
- activation [28]: 11.1%
- Potency [29]: 1.33 µM (active)
- Potency [30]: 0.531 µM (active)
- activation [31]: 3.01%
- max response [32]: -9.83%
- Potency [33]: 6.68 µM (active)
- Potency [34]: inactive
- Potency [35]: 18.8 µM (active)
- outcome [36]: inactive
